A selection: hits, their analogues and other compounds. The true share with any hit is near 0.95%.
Sa ugtP lethal: growth inhibition of S. aureus ugtP deletion strain | hit rate 0.54% among 330,000 | S. aureus RN4220 ugtP deletion, OD600 growth, 16 h | AID 1259309 | growth inhibition, % (no concentration beside the values); in the data active = growth inhibition above about 68%;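 note: plate controls were untreated wells for no effect and antibiotic for full effect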
PrPC surface inh: cell surface PrPC inhibition, primary TR-FRET screen; TR-FRET read-out; AID 720596; inhibition, % at 13.8 µM; hit rate 0.43% among 370,000; in the data active = inhibition above about 24%; note: 0% = median of the test wells and 100% = reference compound wells
RN4220 kill: S. aureus RN4220 growth inhibition | AID 1259311 | hit rate 0.33% among 330,000 | OD600, 16 h | inhibition, % (no concentration beside the values); in the data active = inhibition above about 85%;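 note: plate controls were untreated cells for no effect and reference antibiotic for full effect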
BJeLR lethal: kills HRASV12-expressing BJeLR cells. AID 1554. inhibition, % (no concentration beside the values). hit rate 0.17% among 300,000. BJeLR (HRASV12) viability, CellTiter-Glo ATP luminescence, 48 h; in the data active = inhibition above about 50%
Numbers without * were called inactive; x = no result given; + = active, no number.

SMILES	Sa ugtP lethal	PrPC surface inh	RN4220 kill	BJeLR lethal
CC(C)C[C@@H]1CN=C(N)N1C[C@@H]1CCCN1C[C@H](C)N1C[C@@H](Cc2ccccc2)N(CCCC2CCCC2)C1=N	x	-3	x	x
CC[C@]12C(=O)N(C)CC(C3C(=O)N(C)C(=O)C31)N2C(=O)c1ccccc1 (some centres not stated)	-3	x	6	x
Cc1cccc(/C=C/C(=O)c2ccc([N+](=O)[O-])o2)c1	x	0	x	43
Fc1cccc(COc2ccccc2CNc2ccccc2)c1	17	7	-4	0
COc1ccc(Br)cc1C(C)=NNC1=NCCN1	-2	x	2	x
Cc1cccc(C(=O)NC(=S)Nc2ccc(N3CCOCC3)cc2)c1	87*	14	2	-13
COc1cccc2c1nc(C)c1cc(C)oc12	2	5	8	-4
CC(C)Cn1[nH]c2c3c(ccc2c1=O)C(=O)c1ccccc1C3=O	85*	x	89*	-3
CS(=O)(=O)c1ccc(C(O)C(CF)NC(=O)C(Cl)Cl)cc1 (configuration not stated)	100*	x	99*	x
C[C@H](O)[C@@H]1C(=O)N2CCc3c([nH]c4ccccc34)[C@@H]2C[C@@H]1N(C)C(=O)OCc1ccccc1	x	-7	x	x
Cc1ccc(C=NNc2nncc(-c3ccccc3)n2)o1	-5	x	6	x
Cc1oc(N=Cc2ccc(Cl)cc2)c(C#N)c1C	-6	x	-8	x
C/C(=N\Nc1ccc(Cl)c(C(=O)O)c1)c1ccccn1	x	4	x	-5
Cc1ccc(-c2cc(-c3ccccc3)cc(-c3ccccc3)[n+]2-c2ccccc2)cc1	98*	27*	94*	75*
Cc1cc(-c2ccc(C=Nn3cnnc3)o2)c([N+](=O)[O-])cc1C	-18	x	12	x
CC(=O)N1CCN(c2ccc(NC(=S)NC(=O)c3ccccc3)cc2)CC1	93*	4	0	-2
COc1ccc(-c2c(-c3ccccc3OC)sc3ccccc23)cc1	87*	-8	-10	-6
Cc1nc(C)c(-c2ccnc(N=CNO)n2)s1	7	x	1	x
CCOC(=O)c1ccc(NC(=O)Nc2ccon2)cc1	-2	7	4	58*
Cc1cccc([N+](=O)[O-])c1NC(=O)CN(Cc1ccccc1)Cc1ccccc1	99*	-1	1	0
N#Cc1c(C(F)(F)F)cc(-c2cccs2)nc1SCc1cccnc1	29	-4	-1	4
O=C(NC(Cc1ccccc1)C(=O)CCl)OCc1ccccc1 (configuration not stated)	100*	x	101*	x
COc1cc(C=NNC(=O)C2CC(=O)N(c3ccc(C)cc3)C2)cc(OC)c1OC (configuration not stated)	-1	x	2	x
CCOc1ccc(S(=O)(=O)NC(=O)c2ccccc2)cc1	2	6	4	1
CN[C@H]1C[C@H]2O[C@@](C)([C@H]1OC)n1c3ccccc3c3c4c(c5c6ccccc6n2c5c31)C(=O)NC4	x	x	x	107*
SMILES	Sa ugtP lethal	PrPC surface inh	RN4220 kill	BJeLR lethal
COc1ccc(CN2CC(C)C(CC(=O)NCc3ccccc3)C2=O)cc1 (configuration not stated)	0	x	1	x
CCCCCCCCCCS(=O)(=O)NN=Cc1ccccc1OC	97*	x	4	x
Cc1ccc(OCC(=O)NN=Cc2cccn2C)cc1	1	x	1	x
COc1cccc2nc3cc(C)c(C)cc3nc12	x	-24	x	58*
Cc1cnnn1-c1ccc(C(=O)CCl)cc1	98*	-6	98*	-6
CCc1nnc(NN=Cc2ccccc2Cl)n1N	-4	x	4	x
O=C(NCc1cccnc1)c1sc2ccccc2c1Cl	-12	8	-1	-6
Cc1ccc(C2CC(c3cccs3)=NN2C(=O)CCl)cc1 (configuration not stated)	x	5	x	63*
CC(=NNC(=O)c1ccccc1[N+](=O)[O-])c1ccc(Br)s1	10	x	8	x
CCCc1ccc(Oc2cn[nH]c2-c2ccc(O)c(C)c2O)cc1	100*	15	99*	3
O=C(NN=Cc1ccc(F)cc1)c1c(O)c2ccccc2[nH]c1=O	8	x	5	x
COc1ccc(Cc2n[nH]c(=S)n2NC(=O)Nc2ccc(Cl)c(Cl)c2)cc1	100*	2	100*	8
CN(/N=C/c1cc(Cl)cc(Cl)c1O)C(=S)NC(C)(C)C	x	-8	x	3
CCOC(=O)c1c(C)nc2c(c1C)C(=NO)CC(C)(C)C2	5	x	3	x
COc1cc(NS(C)(=O)=O)ccc1Nc1c2ccccc2nc2ccccc12	100*	-23	-8	x
NS(=O)(=O)c1ccc(NC(=S)NC(=O)/C=C/c2cccs2)cc1	+	-5	83	5
O=C1N=C(N2CCN(c3ccccc3)CC2)SC1=Cc1ccco1	-9	x	2	x
Cc1cccc(NC(=S)NN=CC(C)c2ccccc2)c1C (configuration not stated)	-10	x	1	x
COc1ccccc1CNC(=O)NC1CCN(CC(=O)Nc2ccc3c(c2)OCCO3)CC1	x	4	x	x
O=S(=O)(NN=Cc1ccc2c(c1)OCO2)c1ccc(Cl)cc1	-5	x	1	x
CCN(CC)c1ccc(/C=N/NC(=O)c2cccc(S(=O)(=O)Nc3ccccc3OC)c2)cc1	x	12	x	-3
CCCC1CCC(c2ccc(C(=O)NN)cc2)CC1 (configuration not stated)	98*	3	-12	8
CN(C)CCOc1ccc(-c2c(-c3ccccc3)sc3ccccc23)cc1	100*	-12	100*	x
C=C1C(=O)[C@@]23[C@H](O)C[C@@H]4C(C)(C)CC[C@H](O)[C@]4(C)[C@@H]2C[C@H](O)[C@@H]1[C@H]3O	x	25*	x	-7
O=C(c1ccc(-n2c(SCc3cccc(F)c3)nc3ccccc3c2=O)cc1)N1CCOCC1	-5	-5	-2	5
SMILES	Sa ugtP lethal	PrPC surface inh	RN4220 kill	BJeLR lethal
COc1ccc(C(=O)NC(=S)Nc2ccc(N3CCOCC3)cc2)cc1Cl	99*	10	-3	-10
OCCN1CCN(CCCN2c3ccccc3Sc3ccc(C(F)(F)F)cc32)CC1	-6	-19	-1	-1
Cc1ccc(S(=O)(=O)N2[C@@H](c3ccc(Cl)cc3)C(C(=O)O)=CC[C@H]2c2ccc(Cl)c(Cl)c2)cc1	x	-7	x	x
CC(NC(=O)c1nc[nH]c1C(=O)OCc1ccccc1)c1ccccc1 (configuration not stated)	-16	x	-1	x
c1ccc2c3c([nH]c2c1)-c1[nH]ncc1CC3	-20	6	-3	-8
O=c1c2ccccc2nc(/C=C/c2ccc(O)cc2)n1-c1ccccc1O	91*	-2	95*	5
CCOC(=O)c1cccc2c1-c1ccccc1C2=NO	88*	x	-1	x
O=C(Nc1nnc(C2=COCCO2)o1)c1cccc([N+](=O)[O-])c1	1	-2	-1	18
CN1/C(=C\C(=O)Nc2ccc(Br)cc2)C(C)(C)c2ccccc21	96*	9	94*	5

Screening data as filed in PubChem BioAssay.
